Source: PubChem BioAssay
The source made the active and inactive calls.

What was measured:
[1] = optical density shifts of acrAB sulA E. coli – strain DRC41, OD650, 48 h, E. coli filamentation inducer project, primary screen (AID 1152); details: higher = more signal, called active from +8 up or from −8 down;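 note: E. coli MC1000 strain DRC41 lacking acrAB efflux pump and sulA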
[2] = probe aLefty1 binding on compound microarray – biochemical, small-molecule microarray, 635/667 nm fluorescence, primary screen (AID 1153); details: higher = more signal;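 note: score merges spot fluorescence with signal-to-noise ratio from the scanned slide images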
[3] = plasmodial surface anion channel blockers, osmotic lysis – cell-based, P. falciparum Indochina, OD700, 1 h, primary screen (AID 1154); details: P. falciparum Indochina infected RBC osmotic lysis, higher = more signal, called active from +8 up or from −8 down
[4] = plasmodial surface anion channel blockers, osmotic lysis – cell-based, P. falciparum Indochina, OD700, 2 h, primary screen (AID 1155);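 note: lysis reports solute entry through the parasite surface anion channel PSAC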; details: P. falciparum Indochina infected erythrocytes, higher = more signal, called active from +8 up or from −8 down
[5] = changes in parasitized red cell lysis, either direction – P. falciparum Indochina, OD700, 3 h, PSAC antagonist project, primary screen (AID 1156); details: P. falciparum-infected erythrocytes, osmotic lysis, higher = more signal, called active from +8 up or from −8 down
[6] = plasmodial surface anion channel blockers, osmotic lysis – cell-based, P. falciparum Indochina, OD700, 18 h, primary screen (AID 1157); details: P. falciparum Indochina infected erythrocytes, osmotic lysis OD700, 18 h; higher = more signal, called active from +8 up or from −8 down
[7] = S6 kinase pathway phospho-S6 level changes – cell-based, A549, cytoblot, luminescence, serum-stimulated, primary screen (AID 1158); details: 5 h, higher = more signal;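 note: serum-stimulated A549 lung adenocarcinoma cells; signal is phosphorylated S6 detected by cytoblot immunostaining with HRP secondary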
[8] = molecular target: NADPH oxidase 2 (Homo sapiens) (UniProt P04839); experiment: compounds shifting NOX2 Amplex Red fluorescence – cell-based, HEK293-NOX2, PMA-stimulated, NOX inhibitor project, primary screen (AID 1159); details: 45 min, higher = more signal, called active from +8 up or from −8 down; note: test concentration not given here
NADPH oxidase 2 (Homo sapiens), sequence (P04839 whole entry, looked up): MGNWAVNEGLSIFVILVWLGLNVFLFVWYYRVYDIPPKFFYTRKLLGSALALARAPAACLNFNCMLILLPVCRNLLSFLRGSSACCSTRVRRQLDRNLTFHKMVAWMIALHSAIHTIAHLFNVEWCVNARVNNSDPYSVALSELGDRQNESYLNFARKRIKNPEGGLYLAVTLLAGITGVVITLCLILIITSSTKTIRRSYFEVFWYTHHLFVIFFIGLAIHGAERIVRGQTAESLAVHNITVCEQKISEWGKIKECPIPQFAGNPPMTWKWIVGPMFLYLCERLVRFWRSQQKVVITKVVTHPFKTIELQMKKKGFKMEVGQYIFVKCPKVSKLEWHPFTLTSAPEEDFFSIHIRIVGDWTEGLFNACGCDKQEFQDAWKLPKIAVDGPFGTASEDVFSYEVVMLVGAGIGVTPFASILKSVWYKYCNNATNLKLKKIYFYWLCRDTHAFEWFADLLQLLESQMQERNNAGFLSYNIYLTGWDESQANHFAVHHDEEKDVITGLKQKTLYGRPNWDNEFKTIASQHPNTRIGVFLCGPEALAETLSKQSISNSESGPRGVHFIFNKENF

[9] = molecular target: NADPH oxidase 4 (Homo sapiens) (UniProt Q9NPH5); experiment: compounds shifting NOX4 Amplex Red fluorescence – cell-based, HEK293-NOX4, tetracycline-induced, NOX inhibitor project, primary screen (AID 1160); details: HEK293-NOX4, Amplex Red H2O2 fluorescence, 45 min; higher = more signal, called active from +8 up or from −8 down
NADPH oxidase 4 (Homo sapiens), sequence (Q9NPH5 whole entry, looked up): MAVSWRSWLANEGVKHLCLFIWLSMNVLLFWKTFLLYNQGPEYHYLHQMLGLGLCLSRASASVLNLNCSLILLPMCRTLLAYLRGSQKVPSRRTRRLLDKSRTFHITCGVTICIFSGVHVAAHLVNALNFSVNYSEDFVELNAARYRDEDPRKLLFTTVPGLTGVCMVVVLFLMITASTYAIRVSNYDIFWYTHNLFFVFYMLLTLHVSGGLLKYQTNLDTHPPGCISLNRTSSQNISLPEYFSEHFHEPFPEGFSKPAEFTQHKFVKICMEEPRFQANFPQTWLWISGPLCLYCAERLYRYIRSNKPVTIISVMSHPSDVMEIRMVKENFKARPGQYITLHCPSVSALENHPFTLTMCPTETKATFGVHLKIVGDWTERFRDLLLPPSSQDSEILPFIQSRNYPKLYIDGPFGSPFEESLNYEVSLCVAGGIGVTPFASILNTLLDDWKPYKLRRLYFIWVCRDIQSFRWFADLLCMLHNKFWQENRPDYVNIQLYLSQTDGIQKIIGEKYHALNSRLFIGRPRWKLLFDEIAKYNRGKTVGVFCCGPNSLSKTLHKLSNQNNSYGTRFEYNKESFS

[10] = molecular target: NADPH oxidase 5 (Homo sapiens) (UniProt Q96PH1); experiment: compounds shifting NOX5 Amplex Red fluorescence – cell-based, HEK293-NOX5, NOX inhibitor project, primary screen (AID 1161); details: HEK293-NOX5, ionomycin, 45 min, higher = more signal
NADPH oxidase 5 (Homo sapiens), sequence (Q96PH1 whole entry, looked up): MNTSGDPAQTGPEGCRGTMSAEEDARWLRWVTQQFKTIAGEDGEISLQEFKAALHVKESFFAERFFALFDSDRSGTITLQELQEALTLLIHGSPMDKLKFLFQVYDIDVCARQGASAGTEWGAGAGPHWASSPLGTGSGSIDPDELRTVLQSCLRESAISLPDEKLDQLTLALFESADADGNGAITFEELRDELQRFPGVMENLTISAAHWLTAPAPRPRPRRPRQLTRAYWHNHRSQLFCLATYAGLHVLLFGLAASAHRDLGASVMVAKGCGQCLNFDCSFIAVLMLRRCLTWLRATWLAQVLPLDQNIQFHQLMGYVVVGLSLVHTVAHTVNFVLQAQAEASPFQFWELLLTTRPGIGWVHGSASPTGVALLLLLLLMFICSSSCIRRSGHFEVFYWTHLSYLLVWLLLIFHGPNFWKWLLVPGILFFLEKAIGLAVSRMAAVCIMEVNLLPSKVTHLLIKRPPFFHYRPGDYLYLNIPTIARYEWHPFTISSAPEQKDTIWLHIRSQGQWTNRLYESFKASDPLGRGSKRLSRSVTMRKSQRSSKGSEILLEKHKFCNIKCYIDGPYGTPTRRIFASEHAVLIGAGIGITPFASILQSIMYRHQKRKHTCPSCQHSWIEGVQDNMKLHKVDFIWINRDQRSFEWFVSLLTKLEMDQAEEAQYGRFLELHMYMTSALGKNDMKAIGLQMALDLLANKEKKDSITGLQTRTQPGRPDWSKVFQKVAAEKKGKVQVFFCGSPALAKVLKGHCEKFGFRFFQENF

[11] = compound effects on lung adenocarcinoma cell viability – A549, calcein-AM fluorescence, 48 h, basal, profiling panel (AID 1162); details: higher = more signal; note: test concentration not given here
[12] = compound effects on differentiated 3T3-L1 adipocyte viability – cell-based, 3T3-L1 adipocytes, calcein-AM fluorescence, 48 h, basal, profiling panel (AID 1163); details: 3T3-L1 adipocytes viability, higher = more signal; note: test concentration not given here
[13] = compound effects on hepatocellular carcinoma cell viability – HepG2, calcein-AM fluorescence, 48 h, basal, profiling panel (AID 1164); details: higher = more signal; note: test concentration not given here
[14] = compound effects on multiple myeloma cell viability – MM1S, calcein-AM fluorescence, 48 h, basal, profiling panel (AID 1165); details: higher = more signal;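 note: viability of MM1S multiple myeloma cells under basal unstimulated conditions; test concentration not given here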
[15] = calcein-AM signal in unstimulated myeloma cells – cell-based, calcein-AM fluorescence, 48 h, PK04 Diversity Set, profiling panel (AID 1166); details: RPMI8226 myeloma viability, higher = more signal;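 note: cells grown under basal conditions without added stimulus; test concentration not given here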
[16] = JC-1 mitochondrial signal, unstimulated HepG2 cells – cell-based, JC-1 fluorescence, 24 h, 100 nL compound, profiling panel (AID 1167); details: HepG2 mitochondrial potential, higher = more signal; note: test concentration not given here
[17] = JC-1 mitochondrial signal, unstimulated adipocytes – cell-based, JC-1 fluorescence, 3T3-L1 adipocytes, 24 h, 100 nL compound, profiling panel (AID 1168); details: JC-1 mitochondrial fluorescence, higher = more signal, called active from +8 up or from −8 down; note: test concentration not given here
[18] = JC-1 mitochondrial signal, unstimulated myeloma cells – cell-based, JC-1 fluorescence, RPMI8226, 24 h, 100 nL compound, profiling panel (AID 1169); details: JC-1 mitochondrial potential fluorescence, higher = more signal; note: test concentration not given here
[19] = JC-1 mitochondrial signal, unstimulated MM1S myeloma – cell-based, JC-1 fluorescence, 24 h, 100 nL compound, profiling panel (AID 1170); details: MM1S mitochondrial potential, higher = more signal; note: test concentration not given here
[20] = resazurin metabolic signal in A549 cells – cell-based, resazurin fluorescence, 24 h, PK04 Diversity Set, profiling panel (AID 1171); details: A549 viability, higher = more signal, called active from +8 up or from −8 down; note: test concentration not given here

SMILES	z-score [1]	composite z-score [2]	z-score [3]	z-score [4]	z-score [5]	z-score [6]	z-score [7]	z-score [8]	z-score [9]	z-score [10]	z-score [11]	z-score [12]	z-score [13]	z-score [14]	z-score [15]	z-score [16]	z-score [17]	z-score [18]	z-score [19]	z-score [20]
CCCCC(=C=CC[C@@H](O)c1cccc(OCCO)c1)CCO	0.896 (inactive)	-0.142	6.54 (inactive)	1.02 (inactive)	0.842 (inactive)	0.528 (inactive)	1.3	-0.681 (inactive)	-0.283 (inactive)	-1.8	1.58	-0.634	0.98	0.859	0.0922	0.416	1.27 (inactive)	0.044	-1.09	1.06 (inactive)
CC(C)C[C@H]1NC(=O)[C@H](Cc2ccccc2)NC(=O)[C@@]23C(=O)N[C@@H](Cc4ccccc4)C2[C@H](C)[C@@]2(C)O[C@H]2C3/C=C/C/C=C\CNC1=O (stereo not given in full)	-1 (inactive)	-0.145	0.133 (inactive)	-0.209 (inactive)	0.0708 (inactive)	-0.308 (inactive)	-0.129	1.05 (inactive)	0.819 (inactive)	-1.37	-0.0322	0.13	-1.04	-0.356	-0.718	-1.07	0.0338 (inactive)	0.478	0.704	0.395 (inactive)
CCCC[C@H]1OB(O)C[C@H]2C1=C(COC)C[C@H]1C(=O)C=CC(=O)[C@H]12	0.685 (inactive)	-0.188	1.09 (inactive)	0.272 (inactive)	0.224 (inactive)	0.231 (inactive)	0.0946	-0.235 (inactive)	-0.663 (inactive)	-0.477	0.2	-0.0373	-0.0926	-3.25	-2.35	-2.01	-1.46 (inactive)	-0.59	-0.898	-0.347 (inactive)
COC(=O)C1=CC(CCCO)=CC(c2ccc(CN3CCCC3)cc2)N(Cc2sc3ccccc3c2Cl)C=C1C(=O)OC (stereo not given)	1.68 (inactive)	1.17	3.27 (inactive)	-0.28 (inactive)	-0.235 (inactive)	-1.02 (inactive)	1.6	0.613 (inactive)	0.311 (inactive)	0.116	1.38	0.0739	1.72	0.217	0.662	4.71	0.531 (inactive)	0.393	2.3	-0.142 (inactive)
CCOC(=O)C[C@H]1[C@H](OC(=O)c2cc3ccccc3oc2=O)[C@@H](NC(=O)C2CCCCC2)c2cc(OCCCO)ccc2N1C(=O)Cc1ccc(OC)cc1	-0.926 (inactive)	0.266	2.92 (inactive)	0.275 (inactive)	0.722 (inactive)	0.328 (inactive)	0.0301	1.57 (inactive)	1.01 (inactive)	1.63	-0.266	0.535	0.391	0.254	0.0583	0.38	-0.229 (inactive)	0.0411	0.185	-0.545 (inactive)
COC(=O)[C@@]1(Cc2ccc(F)cc2)[C@H]2c3cc(C(=O)N(C)C)n(CCN4CCOCC4)c3C[C@H]2CN1C(=O)c1ccccc1	-1.43 (inactive)	0.865	-0.64 (inactive)	-0.738 (inactive)	0.922 (inactive)	-1.9 (inactive)	0.537	0.482 (inactive)	0.523 (inactive)	-0.757	-1.27	0.234	-0.796	-1.05	-0.995	-0.738	-0.318 (inactive)	-0.245	-0.28	0.389 (inactive)
COc1ccc([Si](C)(C)[C@@H]2[C@@H](CC(=O)N(CCO)Cc3ccccc3)O[C@]3(C(=O)N(Cc4ccc(N5CCC5=O)cc4)c4ccccc43)[C@H]2C)cc1	1.12 (inactive)	-0.399	6.38 (inactive)	0.924 (inactive)	-0.709 (inactive)	-1.27 (inactive)	0.838	1.53 (inactive)	1.41 (inactive)	3.52	-0.361	2.28	-1.34	-1.28	-3.15	0.768	1.95 (inactive)	-0.944	-0.83	-1.37 (inactive)
COCCOC(=O)N1C(=O)[C@@]2(c3cc(C#CC4(O)CCCCCC4)ccc31)[C@H](C(=O)N1CCc3cc(OC)c(OC)cc3C1)[C@H]1C(=O)O[C@H](c3ccccc3)[C@H](c3ccccc3)N1[C@@H]2c1ccc(O)cc1	1.27 (inactive)	0.176	1.31 (inactive)	0.735 (inactive)	1.89 (inactive)	0.712 (inactive)	0.278	2.19 (inactive)	0.296 (inactive)	0.725	-0.635	1.29	0.582	-1.06	-0.964	-0.145	-0.093 (inactive)	-1.06	0.318	-0.311 (inactive)
C[C@H]1NC(=O)C([C@@H](C)OCc2ccccc2)NC(=O)[C@@]23C(=O)N[C@@H](Cc4ccccc4)C2[C@H](C)[C@@]2(C)O[C@H]2C3/C=C/C/C=C\CNC1=O (stereo not given in full)	-0.009 (inactive)	-0.0501	1.88 (inactive)	0.58 (inactive)	0.761 (inactive)	0.427 (inactive)	-0.104	-0.118 (inactive)	-1.16 (inactive)	-0.16	0.462	1.44	0.14	-0.0497	-0.23	0.817	0.346 (inactive)	0.0911	0.607	-0.214 (inactive)
